Experimental data: PubChem BioAssay AID1159580 (chemical genetic matrix, 2015)
Among all 5,500 compounds or so, about 2,000 (36%) were called active. Another 18% or so got no clear call; they are omitted. No stated cut-off is given here; in the data, active means normalized growth mostly below about 0.91 (no sharp cut-off); inconclusive means no clear call, values can overlap the other calls; inactive means mostly above about 0.92. The list shows a part of the results.

Assay: chemical genetic growth profiling, strain panel (AID 1159580);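 further: tested at 20 µM; growth read once vehicle control cultures reached saturation at 30 °C; 1 = growth at the plate median or of vehicle wells; lower values mean less growth of the strain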
Details: S. cerevisiae deletion strains, growth OD

Measured: normalized growth

Oc1ccc2c(c1)O[C@H](c1ccc(O)c(O)c1)[C@@H](O)C2
inactive: locus YAL013W, strain DEP1, active compounds read low 1.03 | locus YAL021C, strain ccr4, active compounds read low 1.02 | locus YAL026C, strain drs2, active compounds read low 1.03 | locus YAL030W, strain snc1, active compounds read low 1.02 | locus YBL061C, strain skt5, active compounds read low 1.04 | locus YBR009C, strain hhf1, active compounds read low 1.03 | locus YBR021W, strain FUR4, active compounds read low 1.04 | locus YBR023C, strain chs3, active compounds read low 1.03 | locus YBR171W, strain sec66, active compounds read low 1.03 | locus YBR229C, strain ROT2, active compounds read low 1.03 | locus YBR231C, strain swc5, active compounds read low 1.03 | locus YBR279W, strain paf1, active compounds read low 1.02 | locus YCL011C, strain gbp2, active compounds read low 1.02 | locus YCL016C, strain dcc1, active compounds read low 1.02 | locus YCL029C, strain bik1, active compounds read low 1.02 | locus YCL061C, strain MRC1, active compounds read low 1.02 | locus YCL069W, strain vba3, active compounds read low 1.03 | locus YCR088W, strain abp1, active compounds read low 1.02 | locus YDL005C, strain med2, active compounds read low 1.02 | locus YDL035C, strain GPR1, active compounds read low 1.07 | locus YDL040C, strain nat1, active compounds read low 1.03 | locus YDL074C, strain BRE1, active compounds read low 1.08 | locus YDL101C, strain DUN1, active compounds read low 1.03 | locus YDL134C, strain PPH21, active compounds read low 1.05 | locus YDL185W, strain tfp1, active compounds read low 0.989 | locus YDL192W, strain arf1, active compounds read low 1.03 | locus YDR001C, strain nth1, active compounds read low 1.03 | locus YDR069C, strain doa4, active compounds read low 1.03 | locus YDR101C, strain arx1, active compounds read low 1 | locus YDR137W, strain rgp1, active compounds read low 1.01 | locus YDR150W, strain NUM1, active compounds read low 1.03 | locus YDR159W, strain sac3, active compounds read low 1.04 | locus YDR162C, strain NBP2, active compounds read low 1.04 | locus YDR195W, strain ref2 0.991 | locus YDR297W, strain sur2, active compounds read low 1.03 | locus YDR318W, strain mcm21, active compounds read low 1.01 | locus YDR334W, strain swr1, active compounds read low 1.04 | locus YDR335W, strain msn5, active compounds read low 1.03 | locus YDR388W, active compounds read low 0.992 | locus YDR392W, strain spt3, active compounds read low 1.03 | locus YDR502C, strain sam2, active compounds read low 0.993 | locus YEL003W, strain gim4, active compounds read low 1.03 | locus YEL037C, strain rad23, active compounds read low 1.02 | locus YEL061C, strain CIN8 (second series), active compounds read low 1.03 | locus YEL061C, strain CIN8, active compounds read low 1.03 | locus YER015W, strain faa2, active compounds read low 1.02 | locus YER016W, strain bim1, active compounds read low 1.02 | locus YER110C, active compounds read low 1.02 | locus YER111C, strain swi4, active compounds read low 1.03 | locus YER155C, strain BEM2 (second series), active compounds read low 1.03 | locus YER155C, strain BEM2, active compounds read low 1.03 | locus YER167W, strain BCK2, active compounds read low 1.03 | locus YFR010W, strain ubp6, active compounds read low 1.02 | locus YGL078C, strain dbp3, active compounds read low 1.01 | locus YGL086W, strain mad1, active compounds read low 0.997 | locus YGL167C, strain pmr1, active compounds read low 1.02 | locus YGL173C, strain kem1, active compounds read low 1.04 | locus YGL227W, strain vid30, active compounds read low 1.03 | locus YGL240W, strain doc1, active compounds read low 1.03 | locus YGL248W, strain PDE1, active compounds read low 1.06 | locus YGL253W, strain hxk2, active compounds read low 1.02 | locus YGR078C, strain PAC10, active compounds read low 1.04 | locus YGR135W, strain pre9, active compounds read low 1.01 | locus YGR252W, strain gcn5, active compounds read low 0.989 | locus YHR013C, strain ard1, active compounds read low 1.02 | locus YHR027C, strain rpn1, active compounds read low 1.02 | locus YHR030C, strain SLT2, active compounds read low 1.03 | locus YHR079C, strain IRE1 (second series), active compounds read low 1 | locus YHR094C, strain hxt1, active compounds read low 0.99 | locus YHR129C, strain ARP1, active compounds read low 1.03 | locus YHR142W, strain chs7, active compounds read low 1.04 | locus YHR200W, strain rpn10, active compounds read low 1 | locus YIL066C, strain RNR3, active compounds read low 1.04 | locus YIL073C, strain SPO22, active compounds read low 1.1 | locus YIL125W, strain kgd1, active compounds read low 1.02 | locus YIR030C, strain dcg1, active compounds read low 1 | locus YJL092W, strain hpr5, active compounds read low 1.02 | locus YJL095W, strain BCK1 (second series), active compounds read low 1.03 | locus YJL095W, strain BCK1, active compounds read low 1.08 | locus YJL115W, strain asf1, active compounds read low 1.02 | locus YJL129C, strain trk1, active compounds read low 1.04 | locus YJL134W, strain LCB3, active compounds read low 1.03 | locus YJL154C, strain vps35, active compounds read low 1.02 | locus YJL164C, strain tpk1, active compounds read low 1.03 | locus YJL166W, strain qcr8, active compounds read low 1.03 | locus YJL168C, strain set2, active compounds read low 1.01 | locus YJL187C, strain SWE1 (second series), active compounds read low 1.04 | locus YJL187C, strain SWE1, active compounds read low 1.03 | locus YJR043C, strain POL32, active compounds read low 1.06 | locus YKL009W, strain mrt4, active compounds read low 1.01 | locus YKL068W, active compounds read low 0.988 | locus YKL085W, strain MDH1 (second series), active compounds read low 1.01 | locus YKL085W, strain MDH1, active compounds read low 1.01 | locus YKL160W, strain elf1, active compounds read low 1.02 | locus YKL190W, strain CNB1, active compounds read low 1.03 | locus YKR001C, strain vps1, active compounds read low 1.04 | locus YKR026C, strain gcn3, active compounds read low 1.02 | locus YKR091W, strain srl3, active compounds read low 1.03 | locus YLL001W, strain dnm1, active compounds read low 1.02 | locus YLL026W, active compounds read low 1.03 | locus YLL041C, strain sdh2, active compounds read low 1.03 | locus YLR027C, strain aat2, active compounds read low 1.02 | locus YLR039C, strain RIC1, active compounds read low 1.23 | locus YLR058C, strain SHM2, active compounds read low 1.04 | locus YLR102C, strain apc9, active compounds read low 0.992 | locus YLR221C, strain rsa3, active compounds read low 1.02 | locus YLR258W, strain gsy2, active compounds read low 1.03 | locus YLR262C, strain YPT6 (second series), active compounds read low 1.04 | locus YLR262C, strain YPT6, active compounds read low 1.25 | locus YLR268W, strain sec22, active compounds read low 1.02 | locus YLR320W, strain mms22, active compounds read low 1.05 | locus YLR330W, strain CHS5, active compounds read low 1.03 | locus YLR342W, strain FKS1, active compounds read low 1.03 | locus YLR357W, strain rsc2, active compounds read low 1.06 | locus YLR370C, strain arc18, active compounds read low 1.04 | locus YLR371W, strain rom2, active compounds read low 1.02 | locus YLR384C, strain iki3, active compounds read low 1.03 | locus YLR418C, strain cdc73, active compounds read low 1.03 | locus YML016C, strain PPZ1, active compounds read low 1.03 | locus YML032C, strain rad52, active compounds read low 1.01 | locus YML120C, strain ndi1, active compounds read low 1.03 | locus YML124C, strain tub3, active compounds read low 1.01 | locus YMR058W, strain fet3, active compounds read low 1.02 | locus YMR078C, strain ctf18, active compounds read low 0.992 | locus YMR125W, strain sto1, active compounds read low 1.02 | locus YMR129W, active compounds read low 1.03 | locus YMR205C, strain PFK2, active compounds read low 1.06 | locus YMR223W, strain ubp8, active compounds read low 0.999 | locus YMR231W, strain pep5, active compounds read low 1.01 | locus YMR307W, strain GAS1, active compounds read low 1.2 | locus YNL067W, strain RPL9B, active compounds read low 1.02 | locus YNL071W, strain lat1, active compounds read low 1.05 | locus YNL153C, strain GIM3, active compounds read low 1.04 | locus YNL209W, strain ssb2, active compounds read low 1.01 | locus YNL233W, strain BNI4, active compounds read low 1.04 | locus YNL248C, strain rpa49, active compounds read low 1.03 | locus YNL250W, strain rad50, active compounds read low 1.01 | locus YNL271C, strain bni1, active compounds read low 1.03 | locus YNL298W, strain CLA4, active compounds read low 1.01 | locus YNL307C, strain MCK1, active compounds read low 1.01 | locus YNL322C, strain KRE1 (second series), active compounds read low 1.02 | locus YNR049C, strain mso1, active compounds read low 1.03 | locus YNR052C, strain pop2, active compounds read low 1 | locus YOL012C, strain htz1 0.833 | locus YOL147C, strain pex11, active compounds read low 0.996 | locus YOR001W, strain rrp6, active compounds read low 1.03 | locus YOR061W, strain CKA2, active compounds read low 1.04 | locus YOR069W, strain VPS5, active compounds read low 1.03 | locus YOR070C, strain gyp1, active compounds read low 1.03 | locus YOR080W, strain dia2, active compounds read low 1.02 | locus YOR083W, strain WHI5, active compounds read low 1.02 | locus YOR106W, strain vam3, active compounds read low 1.03 | locus YOR136W, strain idh2, active compounds read low 0.996 | locus YOR144C, strain elg1, active compounds read low 0.992 | locus YOR184W, strain ser1, active compounds read low 1.05 | locus YOR265W, strain rbl2, active compounds read low 1.03 | locus YOR270C, strain vph1, active compounds read low 1.06 | locus YOR290C, strain snf2, active compounds read low 1.05 | locus YOR316C, strain cot1, active compounds read low 0.999 | locus YPL051W, strain arl3, active compounds read low 1.01 | locus YPL078C, strain atp4, active compounds read low 1.02 | locus YPL106C, strain sse1, active compounds read low 0.998 | locus YPL240C, strain hsp82, active compounds read low 1.02 | locus YPR119W, strain clb2, active compounds read low 0.996 | locus YPR141C, strain kar3, active compounds read low 1.01 | locus YPR163C, strain tif3, active compounds read low 0.999 | locus YPR167C, strain met16, active compounds read low 0.996 | strain wtn01, active compounds read low 1.02
